# In the OligoGym collection:
# Biological target: DPRX
# Assay: pooled miR-30 sensor sort-seq; sequence = guide strand
# Conditions: shRNA
# Note: reference of the scale not given here.
row,Sequence,sensor-assay potency score (higher = more potent)
1,TTTCCTGTGTGAATGCATCTGG,0.364
2,TAGTGTGTCTGCATTTCTCAGG,-0.247
3,TTGCTTCTTAGTGAACATGGTT,-0.403
4,TGCTTCTTAGTGAACATGGTTC,-0.891
5,TTGGGGTACAGGATGAGCTGGA,0.271
6,TTTTGATGAATATGCTTGCATT,-1.14
7,TTTTGCTCTGTGATTCTTGAAC,-0.966
8,TATATATTAGGATCTCGGCAGC,-0.886
9,TTTTTGATGAATATGCTTGCAT,0.217
10,TTCTTAGTGAACATGGTTCGTT,0.0305
11,TCGATGACCCGTGTACACCAGG,-1.09

# Biological target: DQX1
# Assay: as above
# Conditions: shRNA
row,Sequence,sensor-assay potency score (higher = more potent)
1,TTTTAGTAGTAACACCAGGGAG,-0.895
2,TGAGTGACCACAACCTTTCGGG,0.181
3,TTGCTCGCAATCGTCTTGCCTC,-0.154
4,TTTAGTAGTAACACCAGGGAGC,-0.54
5,TATAAAGGCTTCATACACCTGG,0.178
6,TAGGATTGTAAACACTTCGGAG,-0.968
7,AACACTAGCACATCTCCTGGAA,0.212
8,TTCAGCAGCTCATAGTAGCGGG,-0.681
9,TAGTATGACACCCAGATCTGAC,-0.721
10,TTGAATCTCAGAAACAATGGAA,0.304
11,TTCTGGAGCAGGCTGGTCCAGG,-1.18
12,TTCTGATAGTATGACACCCAGA,-1.09
